Measured values taken from the supplement of paper PMC9694430.
Structures can show the parent of a compound that is named as a salt.

Tests used:
Assay in all cases: thermal shift delta Tm vs DMSO control; higher = stronger stabilization (binding)
Conditions in all cases: 12.5 µM; protein concentration 2 µM
[1] = tested on: LOC_OS01G01410-cb001
How it was run: (§1)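 Thermal shift values come from differential scanning fluorimetry on purified rice kinase domains made in E. coli, with melting temperatures obtained from Boltzmann fits. Samples of 19.5 μl held 2 μM kinase, 100 mM potassium phosphate pH 7.5, 150 mM NaCl, 10% glycerol, 5 × SYPRO Orange and compound in DMSO, and were heated from 25°C to 95°C at 0.05°C/s. Each shift is a triplicate mean relative to the DMSO-only protein sample.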

[2] = tested on: LOC_OS01G02750-cb003
How it was run: as §1

[3] = tested on: LOC_OS01G10900-cb004
How it was run: as §1

[4] = tested on: LOC_OS01G13800-cb001
How it was run: as §1

[5] = tested on: LOC_OS01G14860-cb001
How it was run: as §1

[6] = tested on: LOC_OS01G21960-cb002
How it was run: as §1

[7] = tested on: LOC_OS01G39600-cb002
How it was run: as §1

[8] = tested on: LOC_OS01G48390-cb002
How it was run: as §1

[9] = tested on: LOC_OS01G51400-cb002
How it was run: as §1

[10] = tested on: T1, LOC_OS01G52050-cb004
T1 sequence (whole entry): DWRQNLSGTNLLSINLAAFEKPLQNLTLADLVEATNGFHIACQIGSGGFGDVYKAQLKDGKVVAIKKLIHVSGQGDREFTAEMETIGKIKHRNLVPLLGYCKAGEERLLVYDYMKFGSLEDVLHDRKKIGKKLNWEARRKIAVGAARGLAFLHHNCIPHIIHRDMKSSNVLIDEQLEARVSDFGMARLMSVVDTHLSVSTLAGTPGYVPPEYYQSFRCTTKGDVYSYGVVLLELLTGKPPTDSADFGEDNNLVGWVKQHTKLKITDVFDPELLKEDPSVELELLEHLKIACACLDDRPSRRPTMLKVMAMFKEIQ
How it was run: as §1

[11] = tested on: LOC_OS01G57100-cb003
How it was run: as §1

[12] = tested on: LOC_OS01G60330-cb001
How it was run: as §1

[13] = tested on: LOC_OS01G60700-cb002
How it was run: as §1

[14] = tested on: LOC_OS01G63280-cb003
How it was run: as §1

[15] = tested on: LOC_OS01G67340-cb003
How it was run: as §1

[16] = tested on: LOC_OS01G70970-cb002
How it was run: as §1

[17] = tested on: LOC_OS02G07810-cb001
How it was run: as §1

[18] = tested on: LOC_OS02G08530-cb003
How it was run: as §1

[19] = tested on: LOC_OS02G14120-cb001
How it was run: as §1

[20] = tested on: LOC_OS02G17970-cb001
How it was run: as §1
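Note: purified Escherichia coli-expressed rice kinase domain construct.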

SMILES | thermal shift delta Tm [1] | thermal shift delta Tm [2] | thermal shift delta Tm [3] | thermal shift delta Tm [4] | thermal shift delta Tm [5] | thermal shift delta Tm [6] | thermal shift delta Tm [7] | thermal shift delta Tm [8] | thermal shift delta Tm [9] | thermal shift delta Tm [10] | thermal shift delta Tm [11] | thermal shift delta Tm [12] | thermal shift delta Tm [13] | thermal shift delta Tm [14] | thermal shift delta Tm [15] | thermal shift delta Tm [16] | thermal shift delta Tm [17] | thermal shift delta Tm [18] | thermal shift delta Tm [19] | thermal shift delta Tm [20]
Cc1ccc(NC(=O)c2ccc(CN3CCN(C)CC3)cc2)cc1Nc1nc(-c2cccnc2)cs1 [Masitinib (AB1010)] | 1.11 °C | 0.48 °C | 0.92 °C | 0.24 °C | 0.16 °C | 0.26 °C | -0.05 °C | 0.15 °C | -0.06 °C | -0.18 °C | 0.04 °C | 1.59 °C | 0.59 °C | 0.19 °C | -0.46 °C | 0.24 °C | 0.34 °C | 0.9 °C | 0.12 °C | 0.55 °C
CCC(=O)Nc1cccc(Oc2nc(Nc3ccc(N4CCN(C)CC4)cc3OC)ncc2Cl)c1 | 0.36 °C | 1.2 °C | 0.23 °C | -0.06 °C | -0.01 °C | 0.7 °C | -0.79 °C | 0.98 °C | 0.38 °C | 0.14 °C | 0.87 °C | 1.08 °C | 1.14 °C | 0.16 °C | 0.44 °C | 0.22 °C | 0.45 °C | 1.46 °C | 0.22 °C | 0.04 °C
O=C(c1ccc(Nc2nccc(-c3cc4ccccc4s3)n2)cc1)N1CCC(N2CCCC2)CC1 [IKK-16 (IKK Inhibitor VII)] | 2.52 °C | 2.69 °C | 4.53 °C | -0.34 °C | 5.72 °C | 2.79 °C | 8.28 °C | 1.72 °C | -0.14 °C | 4.5 °C | 0.94 °C | 12.6 °C | 0.43 °C | 2.16 °C | 3.52 °C | 2.66 °C | 0 °C | 2.32 °C | 11.1 °C | 0.35 °C
c1nc2c(NC3CCCCC3)nc(Nc3ccc(N4CCOCC4)cc3)nc2[nH]1 [Reversine] | 5.03 °C | 0.7 °C | 0.47 °C | 0.43 °C | 2.02 °C | 2.54 °C | 5.31 °C | -0.29 °C | 1.66 °C | 5.54 °C | 0.27 °C | 11.7 °C | 1.27 °C | 1.53 °C | 3.68 °C | 7.39 °C | -0.13 °C | 4.69 °C | 7.96 °C | 0.48 °C
Cc1cc(C)c(/C=C2\C(=O)Nc3ccccc32)[nH]1 [Semaxanib (SU5416)] | 2.4 °C | 1.81 °C | 0.7 °C | -0.49 °C | 0.24 °C | 1.45 °C | 0.58 °C | 1.2 °C | 0.58 °C | 1.59 °C | 1.1 °C | 6.76 °C | 1.12 °C | 0.7 °C | 2.32 °C | 2.72 °C | 1.03 °C | 3.63 °C | 3.06 °C | 1.09 °C
Nc1cc(C(F)(F)F)c(-c2cc(N3CCOCC3)nc(N3CCOCC3)n2)cn1 [Buparlisib (BKM120, NVP-BKM120)] | 0.58 °C | 0.22 °C | 0.31 °C | 0.04 °C | 0.19 °C | 0.6 °C | 0.55 °C | 0.7 °C | 0.92 °C | 0.06 °C | 2.16 °C | 0.57 °C | 1.2 °C | 0.16 °C | 0.47 °C | 0.27 °C | 1.48 °C | 0.84 °C | 0.46 °C | 0.37 °C
COc1cc2/c(=N/c3ccc(Br)cc3F)nc[nH]c2cc1OCC1CCN(C)CC1 [Vandetanib (ZD6474)] | 1.05 °C | -0.06 °C | 0.86 °C | -0.25 °C | 0.15 °C | 0.02 °C | 0.47 °C | 1.67 °C | 0.15 °C | 1.36 °C | 0.28 °C | 0.67 °C | 1.17 °C | 0.47 °C | 1.64 °C | 0.33 °C | 0.65 °C | 2.65 °C | 10.4 °C | 0.76 °C
C[C@H]1CNC(=O)c2cnn3ccc(nc23)N[C@H](C)c2cc(F)ccc2O1 | -0.06 °C | 4.66 °C | 3.91 °C | -0.18 °C | 0.3 °C | 1.05 °C | 0.15 °C | 1.46 °C | 0.22 °C | 4.57 °C | 0.38 °C | -0.02 °C | -0.09 °C | 2 °C | 1.17 °C | 0.74 °C | -0.67 °C | 2.82 °C | 10.7 °C | -0.27 °C
CCOc1ccn(-c2ccc(F)cc2)c(=O)c1C(=O)Nc1ccc(Oc2ccnc(N)c2Cl)c(F)c1 | 0.18 °C | 1.95 °C | 0.48 °C | 0.21 °C | 3.61 °C | 0.65 °C | -0.36 °C | 2.33 °C | 0.21 °C | 0.98 °C | 1.62 °C | 0.89 °C | 0.32 °C | 6.59 °C | 0.42 °C | 0.37 °C | 1.56 °C | 1.41 °C | 4.74 °C | 1.32 °C
C=CC(=O)Nc1cccc(Oc2nc(Nc3ccc(N4CCN(C)CC4)cc3OC)ncc2Cl)c1 | 0.1 °C | -0.5 °C | 0.47 °C | 0.58 °C | 0.25 °C | 0.29 °C | 0.93 °C | 1.75 °C | 0.48 °C | 0.54 °C | -0.16 °C | 0.75 °C | 0.6 °C | 0.05 °C | -0.81 °C | 0.44 °C | 0.62 °C | 1.23 °C | 0.27 °C | 0.24 °C
CC#CC(=O)N1CC[C@@H](n2c(=O)n(-c3ccc(Oc4ccccc4)cc3)c3c(N)ncnc32)C1 [ONO-4059 (GS-4059) hydrochloride] | 0.39 °C | 0.39 °C | 0.14 °C | -0.37 °C | 0.23 °C | 0.04 °C | 0.11 °C | -0.2 °C | -0.08 °C | -0.56 °C | 0.49 °C | 0.71 °C | 0.99 °C | -0.08 °C | 0.27 °C | 0.11 °C | 0.05 °C | 0.27 °C | 0.04 °C | 0.51 °C
Oc1cc(CNC(=S)/C=C/c2cc(O)c(O)c(Br)c2)cc(O)c1O | 4.72 °C | 1.04 °C | -0.23 °C | 4.09 °C | 2.93 °C | 5.85 °C | 0.87 °C | 0.74 °C | 1.58 °C | 1.78 °C | 7.83 °C | 17.7 °C | -0.76 °C | 20 °C | 0.53 °C | 0.97 °C | 4.09 °C | -1.06 °C | -0.83 °C | 7.15 °C
